Data as given in PubChem BioAssay (NCI).
“And” between values parts separate entries of the source, which are not always exact repeats. Equal entries are not always repeated. About 83,000 compounds went through this panel and 20% of them were active in at least one assay; those are over-represented in the sample as a whole.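 Compound tested at a single concentration for 48 hours in 96-well plates; a percent growth value below 10 was scored as active.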 The source made the active and inactive calls.

Each molecule was assayed on MDA-MB-468 breast (assay: NCI-60 one-dose screen, 48 h (100 = growth as untreated, 0 = no growth, -100 = all killed)). Settings: 10 µM unless noted.

SMILES | growth
O=C1C=C(Cl)C(=O)c2ccccc21 | -6.29% (active)
COc1cc(-c2nc3cc(Cl)c(Cl)cc3[nH]2)ccc1OCC(=O)N=Nc1c(O)[nH]c2ccc([N+](=O)[O-])cc12 | 4.59% (active)
C[C@@H](C(=O)O)c1ccc2c3cc(Cl)ccc3n(Cc3cc(=O)oc4ccc(Cl)cc34)c2c1 | 113% (inactive)
O=c1cc(N/N=C/c2ccc(F)cc2)c2cc(Cl)ccc2[nH]1 | 73% (inactive)
O=C(Nc1ccc(NC(=O)c2cc(=O)[nH]c3ccccc23)cc1)Nc1cccc(C(F)(F)F)c1 | 24.6% (inactive)
NC(=O)c1c(OCc2c(F)cc(Br)cc2F)nsc1NC(=O)NCCCCN1CCCC1 | -57.8% (active)
Cc1ccc(C(=O)Nc2ccccc2N)cc1 | 79.1% (inactive)
CC(=O)c1cc(C(=O)c2ccc(Br)cc2)n2cc(C)cc(C)c12 | 89.3% (inactive)
O=C(Cc1ccc(/C=C/C(=O)c2ncc[nH]2)cc1)Nc1ccccc1 | 22.2% (inactive)
C=CCOC(=O)C1=C(C)N(CC)C(=O)N(CC)C1c1c(Cl)n(C)c2ccccc12 (centres undefined) | 98.2% (inactive)
COC(=O)c1ccc2[nH]c(O)c(C(=Nc3ccc(N(C)C(=O)CN4CCN(C)CC4)cc3)c3ccc(CCO)cc3)c2c1 | 37.7% (inactive)
O=C(N/N=C/c1ccccc1)N/N=C/c1ccccc1 | 108% (inactive) and 96.4% (inactive)
O=C(OCC(O)C1OC(c2ccccc2)OC(COC(=O)c2ccccc2)C1O)c1ccccc1 (centres undefined) | 100% (inactive)
Nc1c(C(=O)O)cc(Cl)cc1[N+](=O)[O-] | 96.2% (inactive)
